Drawing on paper PMC7862700, “An all-to-all approach to the identification of sequence-specific readers for epigenetic DNA modifications on cytosine”, this text covers binding signal for one sequence.

Common to all, as to assay: DAPPL (digital affinity profiling via proximity ligation, sequencing); 10 mM Tris-HCl pH 7.5, 50 mM NaCl, 1 mM DTT, 4% glycerol, room temperature, 30 min; GST-TFs on glutathione beads, 16-mer random dsDNA library, 0.1% formaldehyde crosslink after washing; high values mean tight binding
The target of test [1] is T1, FLI1 (Homo sapiens, UniProt Q01543 1-452).
T1 sequence: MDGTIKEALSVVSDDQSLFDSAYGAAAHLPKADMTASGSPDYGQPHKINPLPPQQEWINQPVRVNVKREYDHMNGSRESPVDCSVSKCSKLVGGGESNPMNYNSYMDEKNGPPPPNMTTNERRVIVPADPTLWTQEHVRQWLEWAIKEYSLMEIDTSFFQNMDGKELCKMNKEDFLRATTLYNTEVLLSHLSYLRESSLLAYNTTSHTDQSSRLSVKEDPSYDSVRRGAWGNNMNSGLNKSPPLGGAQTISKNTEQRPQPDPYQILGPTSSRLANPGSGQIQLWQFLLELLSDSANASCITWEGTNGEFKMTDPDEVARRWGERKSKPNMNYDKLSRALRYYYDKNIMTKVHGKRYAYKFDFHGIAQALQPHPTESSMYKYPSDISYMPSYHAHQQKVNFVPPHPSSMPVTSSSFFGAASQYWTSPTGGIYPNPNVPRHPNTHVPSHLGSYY
As to conditions: protein: recombinant; tags: N-terminal GST; dsDNA, one strand shown. Put shortly:
(§1)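 Pools were built from human transcription factors expressed in yeast as GST fusions, captured on glutathione beads and DNA-barcoded, along with a tag-only sample. Incubation with 200 nmole of a 16-mer random double-stranded DNA library lasted 30 min at room temperature in Tris/NaCl/DTT/glycerol buffer, and was followed by washing, 0.1% formaldehyde crosslinking, proximity ligation, PCR amplification and Illumina NextSeq500 sequencing. Binding signal is the quotient of each hexamer's read frequency for a factor and its frequency for the tag-only sample.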

Test [2] concerns the target T2, ELK1 (Homo sapiens, UniProt P19419 1-428).
T2 sequence: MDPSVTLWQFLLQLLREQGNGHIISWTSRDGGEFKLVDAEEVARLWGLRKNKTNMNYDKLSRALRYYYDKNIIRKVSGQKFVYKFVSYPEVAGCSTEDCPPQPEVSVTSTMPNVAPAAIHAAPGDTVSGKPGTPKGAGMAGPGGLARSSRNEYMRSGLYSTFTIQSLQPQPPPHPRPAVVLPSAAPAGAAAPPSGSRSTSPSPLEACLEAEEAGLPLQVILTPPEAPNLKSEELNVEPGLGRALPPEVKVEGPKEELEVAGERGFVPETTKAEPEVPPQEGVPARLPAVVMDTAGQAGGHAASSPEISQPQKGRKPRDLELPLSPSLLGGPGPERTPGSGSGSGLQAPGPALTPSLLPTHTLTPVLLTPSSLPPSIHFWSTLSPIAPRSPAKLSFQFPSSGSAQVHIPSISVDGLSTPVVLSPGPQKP
The settings on record: protein: recombinant; tags: N-terminal GST; dsDNA, one strand shown. Put shortly: as §1

For test [3], the target named is T3, GABPA (Homo sapiens, UniProt Q06546 1-454).
T3 sequence: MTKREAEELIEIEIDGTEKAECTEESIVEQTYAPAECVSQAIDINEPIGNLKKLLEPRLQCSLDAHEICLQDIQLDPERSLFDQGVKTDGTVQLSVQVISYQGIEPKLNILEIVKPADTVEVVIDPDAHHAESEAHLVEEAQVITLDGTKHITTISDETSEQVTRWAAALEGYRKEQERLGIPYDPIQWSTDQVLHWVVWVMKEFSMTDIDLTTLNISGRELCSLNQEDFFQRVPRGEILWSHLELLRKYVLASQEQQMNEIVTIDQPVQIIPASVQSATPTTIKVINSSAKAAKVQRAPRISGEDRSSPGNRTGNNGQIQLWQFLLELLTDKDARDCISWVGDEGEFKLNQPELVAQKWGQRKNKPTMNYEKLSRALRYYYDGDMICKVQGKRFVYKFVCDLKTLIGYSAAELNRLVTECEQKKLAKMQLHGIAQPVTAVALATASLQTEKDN
The settings on record: protein: recombinant; tags: N-terminal GST; dsDNA, one strand shown. Put shortly:
as §1

The target in test [4] is T4, ERG (Homo sapiens, UniProt P11308 1-479).
T4 sequence: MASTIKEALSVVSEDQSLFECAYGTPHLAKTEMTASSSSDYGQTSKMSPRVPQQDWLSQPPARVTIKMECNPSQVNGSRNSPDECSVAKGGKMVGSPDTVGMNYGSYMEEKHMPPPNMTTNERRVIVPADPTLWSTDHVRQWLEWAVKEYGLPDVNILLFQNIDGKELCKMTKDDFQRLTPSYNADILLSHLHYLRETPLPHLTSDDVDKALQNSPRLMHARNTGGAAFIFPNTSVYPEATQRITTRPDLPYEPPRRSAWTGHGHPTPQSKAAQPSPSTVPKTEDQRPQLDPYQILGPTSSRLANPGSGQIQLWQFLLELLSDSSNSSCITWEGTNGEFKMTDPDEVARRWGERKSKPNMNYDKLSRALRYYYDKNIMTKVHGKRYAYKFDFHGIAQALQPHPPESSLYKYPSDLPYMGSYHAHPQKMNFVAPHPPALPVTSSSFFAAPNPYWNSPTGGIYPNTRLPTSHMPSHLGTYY
The settings on record: protein: recombinant; tags: N-terminal GST; dsDNA, one strand shown. In outline:
as §1

Test [5] deals with ELF1 (Homo sapiens, UniProt P32519 1-619). As to conditions: protein: recombinant; tags: N-terminal GST; dsDNA, one strand shown. Put shortly: as §1
ELF1, sequence (P32519 whole entry): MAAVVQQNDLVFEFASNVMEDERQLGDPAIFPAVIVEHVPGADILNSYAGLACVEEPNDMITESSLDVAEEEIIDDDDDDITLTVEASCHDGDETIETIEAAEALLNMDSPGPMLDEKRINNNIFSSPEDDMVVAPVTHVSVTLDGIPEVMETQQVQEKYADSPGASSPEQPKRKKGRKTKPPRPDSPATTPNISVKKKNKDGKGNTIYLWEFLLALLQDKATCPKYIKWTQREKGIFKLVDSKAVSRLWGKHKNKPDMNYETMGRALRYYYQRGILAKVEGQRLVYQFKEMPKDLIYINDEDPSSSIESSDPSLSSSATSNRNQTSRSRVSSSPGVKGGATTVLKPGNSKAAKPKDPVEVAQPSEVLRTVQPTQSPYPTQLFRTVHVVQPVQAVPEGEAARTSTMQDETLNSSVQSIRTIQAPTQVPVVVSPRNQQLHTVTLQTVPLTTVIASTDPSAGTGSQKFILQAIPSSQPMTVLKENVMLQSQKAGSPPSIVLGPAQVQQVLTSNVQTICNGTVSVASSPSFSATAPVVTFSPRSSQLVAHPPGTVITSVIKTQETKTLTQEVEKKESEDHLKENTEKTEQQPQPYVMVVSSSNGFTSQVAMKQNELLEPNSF
Test [6] deals with T5, EHF (Homo sapiens, UniProt Q9NZC4 1-300).
T5 sequence: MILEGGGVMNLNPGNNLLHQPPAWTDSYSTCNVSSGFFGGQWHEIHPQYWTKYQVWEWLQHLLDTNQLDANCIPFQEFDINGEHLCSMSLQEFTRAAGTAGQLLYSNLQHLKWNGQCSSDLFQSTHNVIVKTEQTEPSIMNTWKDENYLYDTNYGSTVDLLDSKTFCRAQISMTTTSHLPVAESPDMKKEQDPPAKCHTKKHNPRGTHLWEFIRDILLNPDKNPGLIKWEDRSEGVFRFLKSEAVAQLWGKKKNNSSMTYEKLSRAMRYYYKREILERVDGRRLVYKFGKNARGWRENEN
As to conditions: protein: recombinant; tags: N-terminal GST; dsDNA, one strand shown. Put shortly:
as §1

The target of test [7] is SPI1 (Homo sapiens, UniProt P17947 1-270). As to conditions: protein: recombinant; tags: N-terminal GST; dsDNA, one strand shown. In outline: as §1
Test [8] addresses SPIB (Homo sapiens, UniProt Q01892 1-262). The settings on record: protein: recombinant; tags: N-terminal GST; dsDNA, one strand shown. Put shortly:
as §1

Test [9] has as its target T6, ELK3 (Homo sapiens, UniProt P41970 1-407).
T6 sequence: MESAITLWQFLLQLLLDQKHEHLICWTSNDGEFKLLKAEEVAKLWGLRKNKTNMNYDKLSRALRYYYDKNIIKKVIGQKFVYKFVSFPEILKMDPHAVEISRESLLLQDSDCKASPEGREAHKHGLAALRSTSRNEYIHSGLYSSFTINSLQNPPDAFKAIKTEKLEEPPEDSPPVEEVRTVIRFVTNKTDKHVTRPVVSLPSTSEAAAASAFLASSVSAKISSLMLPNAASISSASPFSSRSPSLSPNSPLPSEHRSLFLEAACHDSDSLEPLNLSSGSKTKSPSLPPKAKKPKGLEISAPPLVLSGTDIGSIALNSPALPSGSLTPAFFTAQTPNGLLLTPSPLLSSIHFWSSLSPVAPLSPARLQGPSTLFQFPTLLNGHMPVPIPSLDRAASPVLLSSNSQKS
As to conditions: protein: recombinant; tags: N-terminal GST; dsDNA, one strand shown. In outline: as §1

Test [10] has as its target T7, FEV (Homo sapiens, UniProt Q99581 1-238).
T7 sequence: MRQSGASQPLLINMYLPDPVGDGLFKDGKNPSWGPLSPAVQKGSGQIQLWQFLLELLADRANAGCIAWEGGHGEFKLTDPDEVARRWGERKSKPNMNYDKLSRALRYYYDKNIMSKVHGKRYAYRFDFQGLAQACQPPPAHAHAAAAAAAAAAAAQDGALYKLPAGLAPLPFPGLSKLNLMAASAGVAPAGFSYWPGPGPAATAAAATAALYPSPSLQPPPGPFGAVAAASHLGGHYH
As to conditions: protein: recombinant; tags: N-terminal GST; dsDNA, one strand shown. Put shortly:
as §1

Test [11] deals with ETV5 (Homo sapiens, UniProt P41161 1-510). As to conditions: protein: recombinant; tags: N-terminal GST; dsDNA, one strand shown. In outline: as §1
ETV5, sequence (P41161 whole entry): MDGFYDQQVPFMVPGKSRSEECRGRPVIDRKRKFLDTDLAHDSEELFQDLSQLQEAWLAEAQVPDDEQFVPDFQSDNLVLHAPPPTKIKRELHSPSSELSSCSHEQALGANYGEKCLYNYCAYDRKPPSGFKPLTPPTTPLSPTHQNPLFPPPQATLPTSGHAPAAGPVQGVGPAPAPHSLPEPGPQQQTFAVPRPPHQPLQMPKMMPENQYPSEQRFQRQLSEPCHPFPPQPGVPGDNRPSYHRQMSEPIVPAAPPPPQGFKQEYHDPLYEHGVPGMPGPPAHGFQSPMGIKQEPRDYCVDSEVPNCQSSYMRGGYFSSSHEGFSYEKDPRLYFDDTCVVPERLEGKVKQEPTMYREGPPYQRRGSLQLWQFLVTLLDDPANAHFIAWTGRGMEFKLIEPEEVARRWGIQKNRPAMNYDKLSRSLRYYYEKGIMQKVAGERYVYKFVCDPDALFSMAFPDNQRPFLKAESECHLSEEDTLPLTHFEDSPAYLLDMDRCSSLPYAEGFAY
Test [12] addresses HSF1 (Homo sapiens, UniProt Q00613 1-529). The settings on record: protein: recombinant; tags: N-terminal GST; chain copies: 3; dsDNA, one strand shown. In outline: as §1
The target of test [13] is T8, SPIC (Homo sapiens, UniProt Q8N5J4 1-248).
T8 sequence: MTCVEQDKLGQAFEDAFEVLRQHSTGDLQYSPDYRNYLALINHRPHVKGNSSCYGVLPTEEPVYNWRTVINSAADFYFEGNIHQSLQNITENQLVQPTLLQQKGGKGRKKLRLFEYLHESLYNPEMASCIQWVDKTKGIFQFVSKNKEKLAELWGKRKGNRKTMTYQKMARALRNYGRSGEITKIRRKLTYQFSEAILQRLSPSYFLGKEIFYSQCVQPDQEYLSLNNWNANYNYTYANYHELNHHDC
The settings on record: protein: recombinant; tags: N-terminal GST; dsDNA, one strand shown. In outline:
as §1

Test [14] deals with ELF4 (Homo sapiens, UniProt Q99607 1-663). As to conditions: protein: recombinant; tags: N-terminal GST; dsDNA, one strand shown. In outline: as §1
ELF4, sequence (Q99607 whole entry): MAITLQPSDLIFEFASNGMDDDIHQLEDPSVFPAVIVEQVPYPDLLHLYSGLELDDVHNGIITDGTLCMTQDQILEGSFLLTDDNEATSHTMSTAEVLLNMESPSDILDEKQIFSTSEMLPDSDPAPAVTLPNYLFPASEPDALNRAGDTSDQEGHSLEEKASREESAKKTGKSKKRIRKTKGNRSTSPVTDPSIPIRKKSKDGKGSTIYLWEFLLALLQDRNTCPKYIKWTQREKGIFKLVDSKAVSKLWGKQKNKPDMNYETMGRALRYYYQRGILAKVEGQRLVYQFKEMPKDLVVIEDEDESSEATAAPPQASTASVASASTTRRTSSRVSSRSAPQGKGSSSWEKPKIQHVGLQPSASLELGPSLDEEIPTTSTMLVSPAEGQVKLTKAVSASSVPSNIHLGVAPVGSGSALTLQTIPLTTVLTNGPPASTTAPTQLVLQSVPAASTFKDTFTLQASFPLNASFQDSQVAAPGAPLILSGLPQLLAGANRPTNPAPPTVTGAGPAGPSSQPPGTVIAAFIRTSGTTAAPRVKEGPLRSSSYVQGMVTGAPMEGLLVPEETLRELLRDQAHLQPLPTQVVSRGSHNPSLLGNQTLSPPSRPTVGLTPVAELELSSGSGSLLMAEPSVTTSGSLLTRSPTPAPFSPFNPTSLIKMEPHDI
For test [15], the target named is T9, ELK4 (Homo sapiens, UniProt P28324-2 1-405).
T9 sequence: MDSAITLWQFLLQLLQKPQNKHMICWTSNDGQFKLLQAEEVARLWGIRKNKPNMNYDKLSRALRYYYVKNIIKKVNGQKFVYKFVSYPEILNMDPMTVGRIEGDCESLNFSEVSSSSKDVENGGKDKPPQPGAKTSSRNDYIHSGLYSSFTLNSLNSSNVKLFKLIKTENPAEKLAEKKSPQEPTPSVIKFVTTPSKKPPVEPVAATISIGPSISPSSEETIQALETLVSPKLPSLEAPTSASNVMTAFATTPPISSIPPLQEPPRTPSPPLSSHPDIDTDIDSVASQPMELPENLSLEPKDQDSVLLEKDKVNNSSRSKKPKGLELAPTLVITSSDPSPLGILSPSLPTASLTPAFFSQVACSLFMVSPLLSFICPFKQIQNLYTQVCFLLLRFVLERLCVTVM
As to conditions: protein: recombinant; tags: N-terminal GST; dsDNA, one strand shown. In outline:
as §1

For test [16], the target named is T10, ETV2 (Homo sapiens, UniProt O00321 1-342).
T10 sequence: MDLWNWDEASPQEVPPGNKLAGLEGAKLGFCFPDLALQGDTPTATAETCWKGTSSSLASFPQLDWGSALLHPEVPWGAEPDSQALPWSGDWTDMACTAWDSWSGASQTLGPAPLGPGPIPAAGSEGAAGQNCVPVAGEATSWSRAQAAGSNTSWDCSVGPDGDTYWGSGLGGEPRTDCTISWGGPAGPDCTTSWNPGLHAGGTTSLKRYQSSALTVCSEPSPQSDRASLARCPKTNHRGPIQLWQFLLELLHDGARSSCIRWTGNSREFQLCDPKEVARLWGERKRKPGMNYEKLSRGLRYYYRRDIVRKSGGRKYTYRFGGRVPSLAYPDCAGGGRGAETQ
As to conditions: protein: recombinant; tags: N-terminal GST; dsDNA, one strand shown. In outline:
as §1

Test [17] has as its target T11, ELF3 (Homo sapiens, UniProt P78545 1-371).
T11 sequence: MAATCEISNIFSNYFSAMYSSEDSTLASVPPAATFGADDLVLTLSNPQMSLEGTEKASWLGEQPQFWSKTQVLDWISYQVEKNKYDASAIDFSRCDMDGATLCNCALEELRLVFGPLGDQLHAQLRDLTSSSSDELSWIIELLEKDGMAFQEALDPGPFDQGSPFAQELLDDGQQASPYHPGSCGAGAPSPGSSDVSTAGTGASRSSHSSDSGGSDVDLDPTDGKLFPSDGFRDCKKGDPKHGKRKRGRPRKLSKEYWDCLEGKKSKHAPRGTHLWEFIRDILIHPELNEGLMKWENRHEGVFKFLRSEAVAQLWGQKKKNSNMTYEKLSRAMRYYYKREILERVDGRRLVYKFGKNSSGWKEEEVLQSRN
As to conditions: protein: recombinant; tags: N-terminal GST; dsDNA, one strand shown. In outline: as §1

The target of test [18] is CRX (Homo sapiens, UniProt O43186 1-299). The settings on record: protein: recombinant; tags: N-terminal GST; dsDNA, one strand shown. In outline:
as §1

Test [19] concerns the target ETV1 (Homo sapiens, UniProt P50549 1-477). The settings on record: protein: recombinant; tags: N-terminal GST; dsDNA, one strand shown. In outline: as §1

SPIB, sequence (Q01892 whole entry): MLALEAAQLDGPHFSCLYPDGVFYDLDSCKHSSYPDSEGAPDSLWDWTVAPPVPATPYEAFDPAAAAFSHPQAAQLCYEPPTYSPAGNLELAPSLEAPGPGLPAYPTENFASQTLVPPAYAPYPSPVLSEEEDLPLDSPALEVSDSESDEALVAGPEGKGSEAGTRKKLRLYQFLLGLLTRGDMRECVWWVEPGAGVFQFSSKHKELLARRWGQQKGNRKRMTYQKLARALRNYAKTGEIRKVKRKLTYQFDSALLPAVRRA
HSF1, sequence (Q00613 whole entry): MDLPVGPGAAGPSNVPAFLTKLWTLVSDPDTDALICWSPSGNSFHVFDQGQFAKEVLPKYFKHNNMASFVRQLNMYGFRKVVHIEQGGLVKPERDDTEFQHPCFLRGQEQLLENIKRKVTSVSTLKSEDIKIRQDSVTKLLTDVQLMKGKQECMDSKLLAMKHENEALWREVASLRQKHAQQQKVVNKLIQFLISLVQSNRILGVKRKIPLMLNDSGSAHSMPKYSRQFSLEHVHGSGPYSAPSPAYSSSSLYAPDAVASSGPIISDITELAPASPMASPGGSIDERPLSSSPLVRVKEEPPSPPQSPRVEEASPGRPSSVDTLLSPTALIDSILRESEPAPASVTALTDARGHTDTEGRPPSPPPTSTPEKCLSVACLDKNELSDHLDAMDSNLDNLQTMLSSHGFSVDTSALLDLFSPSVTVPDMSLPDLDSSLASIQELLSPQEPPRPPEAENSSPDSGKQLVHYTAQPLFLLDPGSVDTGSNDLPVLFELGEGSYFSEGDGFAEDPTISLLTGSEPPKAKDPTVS
ETV1, sequence (P50549 whole entry): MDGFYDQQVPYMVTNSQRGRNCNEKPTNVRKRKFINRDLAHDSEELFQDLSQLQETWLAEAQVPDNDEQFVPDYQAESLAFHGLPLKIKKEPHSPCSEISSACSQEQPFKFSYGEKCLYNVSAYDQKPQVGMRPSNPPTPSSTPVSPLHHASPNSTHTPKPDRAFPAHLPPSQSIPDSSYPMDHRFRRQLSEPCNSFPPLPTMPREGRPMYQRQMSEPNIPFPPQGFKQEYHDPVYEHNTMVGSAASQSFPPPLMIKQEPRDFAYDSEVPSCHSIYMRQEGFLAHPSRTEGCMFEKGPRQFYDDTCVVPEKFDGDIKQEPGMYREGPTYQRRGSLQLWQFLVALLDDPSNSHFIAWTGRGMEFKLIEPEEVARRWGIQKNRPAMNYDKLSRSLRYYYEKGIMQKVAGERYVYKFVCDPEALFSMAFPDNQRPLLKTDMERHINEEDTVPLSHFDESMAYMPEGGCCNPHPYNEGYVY
CRX, sequence (O43186 whole entry): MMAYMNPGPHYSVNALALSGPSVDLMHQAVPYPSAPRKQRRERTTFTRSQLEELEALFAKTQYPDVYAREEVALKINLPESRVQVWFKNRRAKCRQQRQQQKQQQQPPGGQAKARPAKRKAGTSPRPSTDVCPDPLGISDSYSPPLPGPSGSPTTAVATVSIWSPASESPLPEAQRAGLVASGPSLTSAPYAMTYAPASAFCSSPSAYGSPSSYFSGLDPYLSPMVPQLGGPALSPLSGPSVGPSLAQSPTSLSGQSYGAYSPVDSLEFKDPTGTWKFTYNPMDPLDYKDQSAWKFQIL

In the case of ATGGCT, the binding signal is 1.17 fold enrichment (6-mer frequency, TF over GST control) in test [1]; 1.34 fold enrichment (6-mer frequency, TF over GST control) in [2]; 1.29 fold enrichment (6-mer frequency, TF over GST control) in [3]; 1.37 fold enrichment (6-mer frequency, TF over GST control) in test [4]; 1.37 fold enrichment (6-mer frequency, TF over GST control) in test [5]; 1.4 fold enrichment (6-mer frequency, TF over GST control) in [6]. For the same sequence, the binding signal is 1.28 fold enrichment (6-mer frequency, TF over GST control) in test [7]; 1.37 fold enrichment (6-mer frequency, TF over GST control) in [8]; 1.28 fold enrichment (6-mer frequency, TF over GST control) in test [9]; 1.33 fold enrichment (6-mer frequency, TF over GST control) in [10]; 1.29 fold enrichment (6-mer frequency, TF over GST control) in [11]; 1.32 fold enrichment (6-mer frequency, TF over GST control) in [12]. The binding signal in [13] was 1.42 fold enrichment (6-mer frequency, TF over GST control); in test [14] it was 1.32 fold enrichment (6-mer frequency, TF over GST control); in test [15], 1.34 fold enrichment (6-mer frequency, TF over GST control); in [16] it was 1.41 fold enrichment (6-mer frequency, TF over GST control); in [17] it was 1.33 fold enrichment (6-mer frequency, TF over GST control); in test [18] it was 1.48 fold enrichment (6-mer frequency, TF over GST control). Moreover, in test [19], the binding signal is 1.29 fold enrichment (6-mer frequency, TF over GST control).
